Only a selection was taken, and hits are over-represented in it overall.
CHX counter – affects cycloheximide protein synthesis inhibition readout, counter-screen. cell reporter, cycloheximide protein synthesis inhibition counterscreen. max response, %. hit rate 12% among 300,000. AID 2314; in the data active means max response mostly above about 13%, no sharp cut-off; inactive means mostly below about 14%; further: read at 38.3 µM for the half of the compounds with a filed dose
Lassa entry inh – inhibitors of Lassa virus binding or cell entry | Lassa virus pseudotype entry inhibition, cell reporter | hit rate 1.2% among 300,000 | Potency, µM (top dose mostly 37.9 µM), hits mostly inhibitors; calls by dose curve; tested in HEK293 cells; further: nearly all actives have a fitted effect of over 50% in size
Vaccinia mCherry – vaccinia inhibition (mCherry reporter); Vaccinia virus mCherry reporter infection, fluorescence; Potency, µM (highest dose often 36.5 µM), hits mostly inhibitors; hit rate 0.63% among 310,000; AID 720579; calls by dose curve; tested in A549 cells; further: nearly all actives have a fitted effect of over 35% in size
Shiga toxin inh – blocks Shiga toxin action in Vero cells | Vero cells, Shiga toxin protein synthesis inhibition reporter | hit rate 9.2% among 290,000 | AID 2315 | inhibition, % at 38.7 µM; in the data active means inhibition mostly above about 28%, no sharp cut-off; inactive means mostly below about 43%
Vaccinia Venus – inhibitors of vaccinia virus (Venus reporter); Potency, µM (series often up to 36.5 µM), usual class: inhibitors; Vaccinia virus Venus reporter expression, fluorescence; hit rate 0.46% among 330,000; calls by dose curve; tested in A549 cells; further: nearly all actives have a fitted effect of over 30% in size
Marburg entry inh – blocks Marburg virus binding to or entry into cells; Marburg virus pseudotyped entry inhibition, cell reporter; Potency, µM (doses to about 37.8 µM), most hits filed as inhibitors; hit rate 1.8% among 300,000; calls by dose curve; tested in HEK293 cells
Numbers stand for hits; 0 = inactive; ? = inconclusive; - = not tested or not shown; [ ] = another dose, or the depositor's remark.

SMILES	CHX counter	Lassa entry inh	Vaccinia mCherry	Shiga toxin inh	Vaccinia Venus	Marburg entry inh
Cc1c(-c2ccccc2)c(=O)oc2c(CN3CCN(C)CC3)c(O)ccc12	-	0	0	-	0	-
Cc1nnc(Oc2ccccc2F)c2ccccc12	33.4	0	-	105.7	-	0
O=C(CSc1ccccc1)N1CCN(S(=O)(=O)c2ccccc2)CC1	0	0	0	0	0	0
Cn1c(OCc2cccnc2)nc2c1c(=O)n(Cc1ccc(Br)cc1)c(=O)n2C	0	0	-	0	-	0
CC1(C)CC(=O)c2c(Cc3ccccc3)noc2C1	0	0	0	0	0	0
Brc1ccc(-c2cn3cc(Cc4ccccc4)sc3n2)cc1	-	0	0	-	0	?
O=C(CNS(=O)(=O)c1cccs1)N1CCCC1	0	0	-	0	0	?
CCCCCCCCCC[n+]1ccc(/C=C/c2c(C)[nH]c3ccccc23)c2ccccc21	-	-	0	-	0	-
COCCN1CSC(=S)N(Cc2ccco2)C1	0	0	-	0	-	?
Cc1cc2c(cc3c(SCc4ccccc4Cl)nnc(C)n32)o1	-	0	0	-	0	-
O=C(CCc1nnc2ccc(NCc3ccco3)nn12)Nc1ccc(F)cc1	0	0	0	0	0	?
CN(C)S(=O)(=O)c1cccc(C(=O)Nc2cc(Cl)ccc2O)c1	40	0	-	0	?	0
O=C(CSc1ccccc1)Nc1ccc2c(c1)C(=O)NC2=O	0	-	-	0	-	-
Cc1ccc(/C=N/NC(=O)NC23CC4CC(CC(C4)C2)C3)o1	29	0	0	150	?	0
CCC(=O)NC1=C(Nc2ccc(N)cc2)C(=O)c2ccccc2C1=O	27	0	0	96	0	?
COc1ccc(N2CCN(C(=O)c3cc4c(s3)-c3ccccc3OC4)CC2)cc1	0	-	0	0	0	0
O=C(CSc1ncnc2c1nnn2Cc1ccccc1)NC1CCCC1	0	0	0	0	0	0
Brc1ccc(-c2nnc(SCCC3OCCCO3)o2)cc1	41.6	0	-	59.4	-	0
O=C(Nc1ccc(S(=O)(=O)N2CCOCC2)cc1)c1ccc(CN2CCc3ccccc3C2)cc1	0	10µM	-	0	?	2.5µM
Cc1nc2ccc(-c3nc4ccccc4[nH]3)cc2[nH]1	35	?	0	60	0	0
C=CCOc1cccc(C2C(C(=O)c3ccco3)=C(O)C(=O)N2Cc2ccco2)c1 (centres undefined)	0	-	0	0	0	0
C/C(=N\N1C(=O)c2ccccc2NC1c1ccccc1)c1ccccc1O (centres undefined)	23	-	?	67	?	-
c1ccc(Nc2ncnc3sccc23)cc1	0	0	0	0	0	0
C=CCNC(=S)N1CCN(c2cccc(C(F)(F)F)c2)CC1	45.9	0	0	0	0	?
CCc1nnc(NC(=O)C23CC4CC(CC(C4)C2)C3)s1	24	-	-	56	-	-
SMILES	CHX counter	Lassa entry inh	Vaccinia mCherry	Shiga toxin inh	Vaccinia Venus	Marburg entry inh
C/C(=N\OCc1nc2ccccc2c(=O)n1/N=C/c1cc([N+](=O)[O-])ccc1O)c1ccccc1	18	-	-	46	-	-
CC1CCc2nc(NC(=O)CN3CCOCC3)sc2C1 (centres undefined)	38.4	0	-	67.8	0	?
Cc1ccccc1OCC(=O)Nc1ccccc1C(=O)OCc1cc(=O)n2c(C)csc2n1	-	0	0	-	0	-
COc1ccc(/C=N/Nc2ncc(C(F)(F)F)cc2Cl)cc1OC	0	0	0	0	0	13µM
Cc1c(NC(=O)c2cc(-c3ccccc3)nc3ccccc23)c(=O)n(-c2ccccc2)n1C	-	0	0	-	0	?
CCOC(=O)NN=C1CCC(c2ccccc2)CC1 (centres undefined)	9.8	-	-	0	-	-
N/N=C(\Cc1cscn1)c1ccc(O)cc1O	36	0	0	80	0	0
Cc1ccc(CNC(=O)c2cc(-c3ccc(C)c(C)c3)nc3ccccc23)cc1	-	0	0	-	0	-
CN(C)S(=O)(=O)c1cccc(-c2nnc(SCc3ccc4c(c3)OCCO4)o2)c1	32.6	0	0[1.46 µM]	0	0	0
O=C(Nc1nc2ccc(Cl)cc2s1)c1ccco1	41.2	11.2µM	0	62.3	0	?
CCc1cc(C(=O)O)c(NC(=O)c2cc(OC)c(OC)c(OC)c2)s1	0	0	0	0	0	0
O=C(CC(Nc1ccc(Cl)cc1Cl)C(=O)O)c1ccccc1 (centres undefined)	65	-	-	155	-	-
COc1cccc(-n2nnc3c(=O)n(Cc4cccc(C)c4)cnc32)c1	23.9	-	0	0	0	-
Cn1nc(C(=O)Nc2nnc(C3CC3)s2)c2ccccc2c1=O	0	-	-	0	-	-
CCOC(=O)c1csc(-n2nc(C)cc2C(F)(F)F)n1	33	?	0	0	0	0
COc1ccc(CCC(=O)OCC(=O)Nc2ccccc2)cc1	20	0	0	0	0	?
COc1cc(CN2CCN(C(O)(c3ccccc3)c3ccccc3)CC2)cc(OC)c1OC	0	0	0	0	0	?
CCOC(=O)c1cc(-c2ccc(OC)cc2)n(CCC(=O)NC2CCC(C)CC2)c1C (centres undefined)	-	?	0	-	0	-
COc1ccc(N2CS(=O)(=O)/C(=C/N(C)C)C2=O)cc1	39	0	-	75	-	0
CN1CCN(S(=O)(=O)c2ccc(C(=O)Nc3ccccc3)cc2)CC1	19	0	-	63	-	0
O=C(CSc1nnc(-c2ccccc2)o1)NCC1CCCCC1	0	0	-	0	-	0
Cc1ccc[n+](CC(=O)c2ccc(NC(=O)c3ccccc3)cc2)c1	0	0	0	0	0	0
COCCC(=O)N1CCC(Oc2ccc(C(=O)N3CCCCCCC3)cc2)CC1	0	0	0	0	0	0
Cn1c2c(c(=O)n(C)c1=O)C(c1cccc(O)c1)CC(=O)N2 (centres undefined)	-	0	0	-	0	0
CC(=O)N1CCOc2ccc(S(=O)(=O)NCc3ccc(F)cc3)cc21	0	-	-	0	-	-
SMILES	CHX counter	Lassa entry inh	Vaccinia mCherry	Shiga toxin inh	Vaccinia Venus	Marburg entry inh
CCn1c2ccccc2c2nnc(SCC(=O)Nc3c(C)n(C)n(-c4ccccc4)c3=O)nc21	0	0	-	0	-	0
O=C(Nc1ccc(Cl)cc1)OCc1cn(-c2ccccc2)nn1	30	0	0	0	0	0
CCOc1cc(S(=O)(=O)N(Cc2ccccc2)Cc2ccccc2)c(OCC)cc1-n1cnnn1	0	0	0	0	0	21µM
O=C(c1cc2cc(F)ccc2[nH]1)N1CCc2ccccc2C1	20	-	-	65	-	-
O=C(Cc1ccc(Br)cc1)NC1CCCCC1	22	0	-	0	-	0
COC(=O)C(O)C1C(C)(C)C(OC(C)=O)C2CC3=C4CC(=O)OC(c5ccoc5)[C@]4(C)CCC3[C@@]1(C)C2=O (some centres undefined)	-	-	0	-	0	-
COc1ccccc1C(=O)N/N=C/c1ccc(Cl)s1	49	0	0	78	0	0
Cc1cccc(C)c1NC(=O)CN(C)S(=O)(=O)c1ccc(-c2ccc(=O)[nH]n2)s1	0	-	-	0	-	-
Cc1occc1C(=O)N/N=C/c1ccc(N(C)C)cc1	22	?	0[7.34 µM]	0	0[7.34 µM]	?
CN(Cc1ccccc1)c1ccc(/C=C/c2nc3ccccc3s2)cc1	-	-	0	-	0	-
ClCc1csc(-c2ccc(Cl)cc2)n1	0	0	0	0	0	0
Cc1cc(C)c(CN2C(=O)c3ccccc3S(=O)(=O)c3ccc(C(=O)OCC4CCCO4)cc32)c(C)c1 (centres undefined)	-	?	0	-	0	-
COc1ccc(Nc2ncnc3sccc23)cc1	30.5	0	0	72.3	0	?

Source: PubChem (National Center for Advancing Translational Sciences (NCATS))
